# Laboratory results published in PubChem BioAssay (NCI).
# This is part of a sample that, as a whole, favours compounds with a hit. Of some 83,000 tested, about 20% had one in any assay.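 Cells were grown in 96-well plates and exposed to the test compound at a single concentration for 48 hours; results are reported as percent growth, with values below 10 considered active.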 Values without a mark were called inactive. Active and inactive are the calls of the source.
# Legend:
# Assay in all cases: NCI-60 one-dose screen, 48 h (100 = growth as untreated, 0 = no growth, -100 = all killed)
# Conditions in all cases: 10 µM unless noted
# K-562 leukemia = tested on: K-562 leukemia
# MALME-3M melanoma = tested on: MALME-3M melanoma
# MDA-MB-231 breast = tested on: MDA-MB-231 breast
# RXF 393 renal = tested on: RXF 393 renal
# SF-268 CNS = tested on: SF-268 CNS
# SF-295 CNS = tested on: SF-295 CNS
# SF-539 CNS = tested on: SF-539 CNS
# UACC-257 melanoma = tested on: UACC-257 melanoma
# M14 melanoma = tested on: M14 melanoma
# HCT-15 colon = tested on: HCT-15 colon
# HT29 colon = tested on: HT29 colon
# SNB-75 CNS = tested on: SNB-75 CNS
# SNB-19 CNS = tested on: SNB-19 CNS
# U251 CNS = tested on: U251 CNS
# PC-3 prostate = tested on: PC-3 prostate
# SK-MEL-5 melanoma = tested on: SK-MEL-5 melanoma
# UACC-62 melanoma = tested on: UACC-62 melanoma
# LOX IMVI melanoma = tested on: LOX IMVI melanoma
# SK-MEL-28 melanoma = tested on: SK-MEL-28 melanoma
# SK-MEL-2 melanoma = tested on: SK-MEL-2 melanoma
SMILES,growth (K-562 leukemia),growth (MALME-3M melanoma),growth (MDA-MB-231 breast),growth (RXF 393 renal),growth (SF-268 CNS),growth (SF-295 CNS),growth (SF-539 CNS),growth (UACC-257 melanoma),growth (M14 melanoma),growth (HCT-15 colon),growth (HT29 colon),growth (SNB-75 CNS),growth (SNB-19 CNS),growth (U251 CNS),growth (PC-3 prostate),growth (SK-MEL-5 melanoma),growth (UACC-62 melanoma),growth (LOX IMVI melanoma),growth (SK-MEL-28 melanoma),growth (SK-MEL-2 melanoma)
COc1ccc(-c2csc(N/N=C/c3c(-c4ccc(S(C)(=O)=O)cc4)nc4ccccn34)n2)cc1,98.5%,118%,107%,114%,110%,106%,107%,112%,106%,101%,115%,110%,106%,106%,105%,96.5%,102%,126%,107%,114%
CCN(CC)c1ccc(C=O)c(OCc2cn(CC(=O)Nc3ccc(Cl)cc3)nn2)c1,51.7%,91.5%,80.4%,34.1%,84.6%,65.8%,75%,108%,87.7%,61.4%,73.2%,103%,69%,53.7%,56.2%,92.7%,58%,58.8%,92.7%,89.7%
C[C@@H]1CN(c2ccc3ncc(C#Cc4cncc(C(=O)Nc5ccc(CN6CCN(C)CC6)c(C(F)(F)F)c5)c4)n3n2)C[C@H](C)O1,-11.8% (active),-68.9% (active),-24.9% (active),-92.1% (active),-60.3% (active),0.595% (active),-96.1% (active),-19.1% (active),-76.3% (active),-17.2% (active),-65.8% (active),-79.3% (active),-4.76% (active),-97.9% (active),0.777% (active),-94.5% (active),-65.9% (active),-87.7% (active),-89.5% (active),-89.7% (active)
COc1ccccc1C(=O)CSc1nc(Nc2ccc(S(N)(=O)=O)cc2)c2ccccc2n1,85.7%,90.2%,77.3%,97.1%,89.9%,97.6%,81.2%,111%,94.1%,92.4%,102%,106%,85.7%,93%,92.6%,91.7%,88.6%,16.1%,96.8%,98.1%
CN(C)CCCNc1c2ccc(Cl)cc2nc2c1oc1ccc(Cl)cc12,-6.56% (active),49.4%,-60.9% (active),-80.8% (active),43.8%,-66.9% (active),-85.8% (active),94.5%,-75.6% (active),-42.4% (active),-45.6% (active),45.2%,38.2%,-50.9% (active),-24.1% (active),77.1%,12.6%,-93.7% (active),72.5%,127%
CC(C)(C)Nc1nc2c(OCCc3ccccc3)cccn2c1-c1ccc(Cl)cc1,5.28% (active),1.51% (active),17.4%,-15.3% (active),45.5%,3.7% (active),21.7%,16.7%,26.8%,3.86% (active),24.2%,51.7%,19.7%,11.9%,3.08% (active),-71.6% (active),11.1%,2.87% (active),29.7%,-33.9% (active)
O=C(CSc1nc2sc3c(c2c(=O)n1-c1ccc(Cl)cc1)CCCC3)NNC(=O)Nc1ccc(Cl)c(C(F)(F)F)c1,11.7%,22.5%,61.2%,70.5%,67%,9.82% (active),73.1%,46.5%,44%,24.5%,6.06% (active),42.1%,50.4%,4.22% (active),-2.4% (active),34.7%,37.1%,1.34% (active),53.7%,-9.26% (active)
Clc1ccc2c(NCCCn3ccnc3)c3oc4ccccc4c3nc2c1,8.56% (active),43.2%,36.7%,32.3%,45.3%,26.3%,27.4%,80.7%,61.7%,13.7%,19.4%,47.8%,57.1%,19.6%,47.9%,76%,66.1%,14.4%,68.2%,84.9%
N#Cc1nc(-c2ccccc2)oc1S(N)(=O)=O,21.5%,64.9%,47.9%,45.8%,110%,101%,36.8%,78.3%,40.7%,27.1%,43.8%,91.7%,95.3%,92.6%,81.4%,76.2%,66.6%,10.5%,69.5%,84.9%
COc1ccc(-c2nc3ccc(-c4nnc(SCC(=O)Nc5ccc(C(=O)/C=C/c6ccccc6)cc5)o4)cc3[nH]2)cc1OC,91.6%,97.1%,91.2%,110%,106%,94.9%,83.7%,110%,108%,91.8%,103%,90.3%,107%,93.2%,101%,95.5%,95%,-11.8% (active),105%,108%
Nc1cc(-c2c[nH]c3ccccc23)nc2cc(-c3c[nH]c4ccccc34)nn12,4.17% (active),64.5%,48.2%,38.2%,75.2%,34.8%,32.4%,70.2%,29.3%,6.35% (active),9.63% (active),82.5%,86.2%,29.7%,60.6%,45.6%,87.5%,-25.2% (active),59.6%,96%
CN(C)CCCOc1c2ccc(Cl)cc2nc2c1oc1ccc(Cl)cc12,-39.8% (active),0.745% (active),-48.3% (active),-86.6% (active),25.9%,11.9%,16.5%,41.3%,-49.5% (active),-80.5% (active),-77.6% (active),18.3%,24.5%,-66% (active),23.2%,-19.3% (active),-68.1% (active),-77.2% (active),4.58% (active),58.5%
CCN1C(=S)N(CC)C2C1NN=C1SC(c3ccccc3)=CC(=O)N12 (stereo not given),57.1%,105%,94%,89%,115%,106%,98%,103%,106%,78.2%,106%,129%,98.5%,103%,99.2%,99.7%,92.6%,100%,99.5%,98.2%
CS(=O)(=O)c1ccc(-c2nc3ccccn3c2/C=N/Nc2nc(-c3ccc(Br)cc3)cs2)cc1,86.1%,128%,105%,99.7%,108%,102%,105%,122%,112%,92.6%,114%,114%,103%,107%,100%,96.5%,102%,112%,103%,113%
CCCSc1nc(Nc2ccc(/C(C)=N\NC(N)=S)cc2)c(C#N)c(-c2ccc(OC)cc2)n1,85.1%,49.2%,7.95% (active),10.8%,64.5%,42.2%,18.7%,93.7%,79.5%,75.7%,87.7%,56%,39.7%,17.1%,99.8%,58.2%,87.7%,68%,79.8%,89.7%
